In all, about 370,000 compounds went through this assay and about 4,100 (1.1%) were called active. The sample holds actives, similar compounds and a random draw of the others, so the mix is not that of the screen.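 The calls were made as follows: active = inhibition above the mean over all tested compounds plus 3 SD (cut at about 3.6% in these data); inactive = the rest.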
Assay: relief of DAX-1 repression of SF-1 activity – cell-based, luminescence, SF-1 (NR5A1), full-length DAX-1, primary screen (AID 652010);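 also: 0% = DAX-1 cells with DMSO and 100% = cells lacking DAX-1 with DMSO; higher inhibition means more luminescence from relief of DAX-1 repression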
Details: HEK293T StAR-luciferase reporter, SF-1/DAX-1 repression relief; at 6.8 µM; active compounds read high

inhibition, active:
CC(Oc1ccccc1[N+](=O)[O-])C(=O)N/N=C/c1ccoc1 (stereo not drawn) 6.45%, CCCc1cc(C(=O)Nc2ccc(Cl)cn2)cs1 16.1%, OC(c1ccccc1)c1nc(-c2cnc3ccccc3c2)cs1 (stereo not drawn) 9.07%, CSc1ccccc1NC(=O)c1cc(C2CC2)on1 3.85%, O=C(Nc1ncccc1O)c1ccc(S(=O)(=O)N2CCCCCC2)cc1 6.81%, O=C(c1cnn(-c2ccc(Cl)cc2)c1)c1ccccc1O 6.14%, O=C(NCC1CCCO1)c1cc2c(s1)CCCC2 (stereo not drawn) 4.81%, CC[C@]12c3[nH]c4cc(CCC(=O)N(C)C)ccc4c3CCN1C(=O)[C@@H](CC(=O)NCCCN(C)C)C[C@@H]2C(=O)N1CCN(C(=O)c2ccco2)CC1 3.91%, COc1ccc(-c2ccc(CN3C(CC(C)C)C(=O)N(Cc4cn(CC5CCCCC5)nn4)CCS3(=O)=O)cc2)cn1 (stereo not drawn) 3.92%, O=C(Nc1ncccc1O)c1ccc(S(=O)(=O)N2CCCC2)cc1 10.9%, O=S(=O)(Nc1ccc2nc(N3CCOCC3)sc2c1)c1ccccc1 4.19%, Cc1ccc(-n2cc3ccc([N+](=O)[O-])cc3n2)cc1 4.78%, Cc1ccc(C(=O)NNC(=O)c2ccc3c(c2)OCCO3)cc1 5.23%, Cc1cccc(/C(N)=N/OC(=O)c2ccccc2Cl)c1 4.38%, CCOC(=O)c1c(S(=O)(=O)Nc2ccc(CN3CCC(C)CC3)cc2)c(C)n(C)c1C 5.11%

inhibition, inactive:
COc1ccc([N+](=O)[O-])cc1C1NN=C(c2cccc3ccccc23)S1 (stereo not drawn) 0.7%, Cc1cccc(N(CC(=O)Nc2ccc(-c3nc4ccc(C)cc4s3)cc2)S(C)(=O)=O)c1 1.57%, COc1ccccc1Oc1ccc(N/C=C2/CCCC2=O)cc1 0.78%, COc1ccc(NC(=O)CN2C(=O)CSc3ccc(S(=O)(=O)N4CCC(C)CC4)cc32)cc1 -0.14%, Cc1cccc(NC(=S)N2CCC(C(=O)c3ccc(F)cc3)CC2)c1 0.4%, O=c1oc(-c2ccccc2NS(=O)(=O)c2ccc(Cl)cc2)nc2ccccc12 0.22%, O=S1(=O)c2ccc(Br)cc2-n2nncc2CN1Cc1cccc(Cl)c1 -0.73%, CCCC[C@H](C(=O)N(CC)c1ccccc1)[C@@H](O)c1ccc2ccccc2c1 -1.35%, CCc1ccc(Oc2coc3cc(O)ccc3c2=O)cc1 0.76%, O=C(N/N=C/c1sc(N2CCCCC2)nc1-c1cccs1)c1cccnc1 -1.84%, COc1cccc(Nc2nnc(SCC(=O)N3CC(C)OC(C)C3)s2)c1 (stereo not drawn) 0.08%, N#Cc1c(NC(=O)c2ccc(N3CCOCC3)c([N+](=O)[O-])c2)sc2c1CCCC2 0.44%, COc1ccc(S(=O)(=O)NCC(=O)NC2CC2)cc1OC -0.86%, CCN(CC(=O)Nc1c(F)cccc1F)C(=O)c1ccc(-c2ccccc2)cc1 0.8%, CN1OC[C@@H]2CN(C(=O)c3cccc4ccccc34)[C@H](c3ccc(N4CCCCC4)cc3)C[C@@H]21 -0.81%, Cc1ccsc1C(=O)NC1CCCCC1C (stereo not drawn) -0.66%, COC(=O)[C@]12C[C@H](CC(=O)N3CCN(C(=O)C4CC4)CC3)C(=O)N(CCC3=CCCCC3)C1=C[C@H](C(C)C)O[C@@H]2C1CC1 -0.81%, O=C(CSc1nc2ccccc2s1)N=Nc1c(O)[nH]c2ccccc12 0.2%, Cc1cccc(NC(=O)c2cc3c(C)nn(-c4ccccc4)c3s2)c1 -0.95%, COC(=O)C[C@@H]1CC[C@@H]2[C@H](COc3ccc(NC(=O)c4cccc(F)c4)cc3C(=O)N2C)O1 0.44%, Cc1cccc(NC(=O)C[C@H]2CC[C@H]3[C@@H](COc4ccc(NC(=O)Nc5ccccc5)cc4C(=O)N3C)O2)c1 0%, COC(=O)C1=C(C)N(Cc2ccc(C(F)(F)F)cc2)C(=NCc2ccc(C(F)(F)F)cc2)NC1c1cccc(Cl)c1 (stereo not drawn) 0.24%, Cc1ccc(C(=O)O/N=C(\N)c2ccccn2)cc1Cl 1.79%, COC(=O)[C@]1(C#N)CC(=O)N(CC2CCCCC2)[C@@H]1c1ccccc1 1.2%, CN(C)S(=O)(=O)c1cc(C(=O)Nc2ccn(C)n2)c(Cl)cc1Cl -0.84%, CC(=O)C1=C(C)N(Cc2ccc(Cl)cc2)C(=S)NC1c1ccc(F)cc1 (stereo not drawn) 0.31%, Cc1nn2c(c1-c1ccccc1)N=C(c1ccco1)CC2c1ccccc1 (stereo not drawn) -0.86%, COc1ccc(-n2c(SCC(=O)Nc3ccccc3-c3ccccc3)nnc2-c2cccnc2)cc1 -1.84%, CC(C)(C)c1ccc(CSc2nnc(-c3cccs3)o2)cc1 -0.57%, CCc1ccc(-c2nnn(Cc3nc4ccccc4s3)n2)cc1 -0.22%, O=C(N[C@H](Cc1ccccc1)C(=O)N1CCCN(Cc2cccs2)CC1)[C@H]1O[C@@H](n2ccc(=O)[nH]c2=O)[C@H](O)[C@@H]1O 1.64%, FC(F)(F)Oc1ccc(-c2cn3cccnc3n2)cc1 1.35%, COC(C(=O)Nc1ccc(S(=O)(=O)Nc2ccc(C)c(C)c2)cc1)c1ccccc1 (stereo not drawn) -1.03%, CCOc1cc(C(=S)N2CCOCC2)ccc1OS(=O)(=O)c1ccc(Br)cc1 0.06%, O=C(NCc1ccco1)c1nn2cccnc2c1Cl 0.65%, CC(C)c1nc2cc(C(=O)NC(C)c3cnn(C)c3)ccc2o1 (stereo not drawn) -0.03%, CN(C(=O)CSc1nnc(Nc2ccccc2)s1)C1CCS(=O)(=O)C1 (stereo not drawn) 0.34%, COc1ccc(C(=O)OCC(=O)Nc2cc(C)on2)cc1F -1.4%, C#CCN1CC(C)/C(=N/O)CC1C (stereo not drawn) 0.13%, COc1ccc(CNC(=O)c2cc(C(=O)C3CC3)c[nH]2)cc1 -2.24%, COC(=O)[C@]12C[C@H](CC(=O)NCc3ccccc3)C(=O)N(CCc3ccc(OC)c(OC)c3)C1=C[C@H](C(C)(C)C)O[C@@H]2C -0.61%, O=c1c2cc([N+](=O)[O-])ccc2nc2n1CCC2 0.07%, COc1cc(NC(=O)C2CCCN(S(=O)(=O)c3ccc(C(C)(C)C)cc3)C2)cc(OC)c1 (stereo not drawn) 0.97%, O=CN1CCN(C(=O)c2ccc(Br)o2)CC1 -0.07%, O=C(Oc1ccc(-c2nnco2)cc1)c1ccc(F)c(S(=O)(=O)N2CCOCC2)c1 -0.14%, COc1cccc(CNC(=O)[C@H]2CCCN2C(=O)[C@H]2CCCN2C(=O)c2cc(F)cc(F)c2)c1 0.51%, COc1ccc(N2CCN(CCNS(=O)(=O)c3ccc(C(C)(C)C)cc3)CC2)cc1 -0.04%, COc1ccc(/C(N)=N/OC(=O)Oc2ccccc2)cc1 -0.74%, O=C(NC(=S)Nc1ccccc1C(=O)O)c1ccc(-c2ccc(Br)cc2)o1 -0.57%, O=C(c1c[nH]c2ccccc12)N1CCC(Oc2cccnc2)CC1 -0.43%, C=C(C)C#CC(Cc1ccccc1)N(CC1CC1)/C(N)=N/C(=O)OCc1ccccc1 (stereo not drawn) -1.59%, Clc1ccc(-n2c(SC/C=C/c3ccccc3)nnc2-c2ccco2)cc1 -1.85%, O=C(c1ccco1)N1CCN(C(=O)c2cc(-c3ccccc3F)no2)CC1 0.38%, C=CCn1c(SCC(=O)/C(C#N)=C(\C)N)nc2sc(C)c(C)c2c1=O -0.39%, CC(C)CNC(=O)OCc1cn(Cc2ccc(F)cc2)nn1 -0.13%, COC(=O)[C@]12C[C@H](CC(=O)NCC34CC5CC(CC(C5)C3)C4)C(=O)N(Cc3ccc(Cl)cc3Cl)C1=C[C@H](COCc1ccccc1)O[C@@H]2C -0.93%, CC(C)(C)NS(=O)(=O)NC(=O)C1=C(N2CCCC2)COC1=O 0.57%, CCCCCN1CCCCC(NC(=O)C(C)CCC)C1=O (stereo not drawn) 0.06%, CN(CC(=O)Nc1ccc(C(N)=O)cc1)S(=O)(=O)c1ccc2c(c1)OCCO2 -0.16%, CCc1c(-c2ccccc2OC)ncn1CCc1ccccc1OC -2.14%, CCOC(=O)c1c(NC(=S)Nc2ccccc2)sc2c1CCN(C)C2 0.23%, O=C(N[C@H](C(=O)N1CCC[C@H]1C(=O)NCCc1ccccc1Cl)c1ccccc1)c1ccccc1 -0.28%, O=C(Nc1ccc2c(c1)OCCO2)C(C1CC1)N1CCC(Cc2ccccc2)CC1 (stereo not drawn) -0.46%, Clc1ccc(-c2cc(C3CCNCC3)[nH]n2)c(Cl)c1 -0.17%, C=CCN=C1NC(c2ccccc2)C(C(=O)OC)=C(C)N1Cc1ccc(C(F)(F)F)cc1 (stereo not drawn) -0.62%, O=C(CSc1nnnn1C1CCCC1)Nc1ccc2c(c1)OCCO2 -1.55%, COC(=O)C1CN(CCc2ccccc2)CCS(=O)(=O)N1Cc1ccc(F)cc1 (stereo not drawn) -0.43%, COc1cccc(CNC(=O)C2CCCN(c3nc4ccccc4o3)C2)c1OC (stereo not drawn) -1.08%
